Experimental findings from PubChem BioAssay (Tox21) are described below.

For assay [1], the target named is Cytochrome P450 2D6 (Homo sapiens) (UniProt P10635). The assay is described as follows: Cytochrome P450 Family 2 Subfamily D Member 6 (CYP2D6) small molecule antagonists: luciferase reporter qHTS assay (AID 1671196). Note: nearly all actives have a fitted effect of over 50% in size. Note: potency is the fitted concentration of half-maximal effect. Put shortly: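 Test chemicals meet CYP2D6 plus proluciferin substrate (10 min, RT); NADPH regenerating solution then drives turnover for 1 h. Detection reagent halts the reaction; luminescence measured after 20 min.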

In assay [2] the target is Cytochrome P450 2C19 (Homo sapiens) (UniProt P33261). Description: Cytochrome P450 Family 2 Subfamily C Member 19 (CYP2C19) small molecule antagonists: luciferase reporter qHTS assay (AID 1671197). Note: nearly all actives have a fitted effect of over 65% in size. Note: potency is the fitted concentration of half-maximal effect. Put shortly:
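Relative luminescence units recorded 20 min after the detection reagent stopped a 1 h, 37C CYP2C19 reaction on proluciferin substrate, which was started by NADPH regeneration following 10 min room-temperature compound preincubation; ketoconazole positive control.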

Assay [3] addresses Cytochrome P450 2C9 (Homo sapiens) (UniProt P11712). The assay is described as follows: Cytochrome P450 Family 2 Subfamily C Member 9 (CYP2C9) small molecule antagonists: luciferase reporter qHTS assay (AID 1671198). Note: nearly all actives have a fitted effect of over 50% in size. Note: potency is the fitted concentration of half-maximal effect. An outline of the steps: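 Enzyme-substrate mix preincubated with compound 10 min at room temperature; reaction started with NADPH regeneration solution, 1 h 37C. Luminescent luciferin product read after 20 min detection reagent.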
(In a reporter assay the amount or activity of a reporter protein is the signal.)

Assay [4] concerns the target Cytochrome P450 1A2 (Homo sapiens) (UniProt P05177). Description: Cytochrome P450 Family 1 Subfamily A Member 2 (CYP1A2) small molecule antagonists: luciferase reporter qHTS assay (AID 1671199). Note: nearly all actives have a fitted effect of over 50% in size. Note: potency is the fitted concentration of half-maximal effect. Put shortly: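 Steps: enzyme-substrate mix dispensed; test compounds and furafylline control pinned in; 10 min room temperature; NADPH regeneration solution added, 1 h; reaction stopped with luciferin detection reagent; luminescence read after 20 min.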

For assay [5], the target named is Voltage-gated inwardly rectifying potassium channel KCNH2 (Homo sapiens) (UniProt Q12809). Description: Human Ether-a-go-go-Related Gene (hERG) channel small molecule antagonists: fluorescence cell-based qHTS assay (AID 1671200).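 Note: hERG-expressing U2OS cells given a thallium stimulus after FluxOR II dye loading; series mostly up to about 77 µM; nearly all actives have a fitted effect of over 50% in size.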 An outline of the steps:
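Quantitative HTS in hERG-U2OS cells: thallium entry through the channel reports activity, read as continuous 480/540 nm fluorescence over 2 min after stimulus addition.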

In assay [6] the target is Cytochrome P450 3A4 (Homo sapiens) (UniProt P08684). Description: Cytochrome P450 Family 3 Subfamily A Member 4 (CYP3A4) small molecule antagonists: luciferase reporter qHTS assay (AID 1671201). Note: nearly all actives have a fitted effect of over 50% in size. Note: potency is the fitted concentration of half-maximal effect. Put shortly: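 Inhibition of CYP3A4 is measured as loss of light: the enzyme converts a proluciferin substrate to luciferin, detected luminescently. Reaction ran 1 h at room temperature with NADPH regeneration after a 10 min compound preincubation.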

Records with an inconclusive call do not appear. A number with no mark means an inactive call. Activity calls are given as the source filed them. Calls come from the whole dose curve; as a rule, active = well fitted curve in the direction sought with a large enough effect in the repeat runs; inconclusive = weak or mixed curves; inactive = no such curve, though single readings can be large; an effect the other way counts as inactive or inconclusive.

Cytochrome P450 3A4 (Homo sapiens), sequence (P08684 whole entry, looked up): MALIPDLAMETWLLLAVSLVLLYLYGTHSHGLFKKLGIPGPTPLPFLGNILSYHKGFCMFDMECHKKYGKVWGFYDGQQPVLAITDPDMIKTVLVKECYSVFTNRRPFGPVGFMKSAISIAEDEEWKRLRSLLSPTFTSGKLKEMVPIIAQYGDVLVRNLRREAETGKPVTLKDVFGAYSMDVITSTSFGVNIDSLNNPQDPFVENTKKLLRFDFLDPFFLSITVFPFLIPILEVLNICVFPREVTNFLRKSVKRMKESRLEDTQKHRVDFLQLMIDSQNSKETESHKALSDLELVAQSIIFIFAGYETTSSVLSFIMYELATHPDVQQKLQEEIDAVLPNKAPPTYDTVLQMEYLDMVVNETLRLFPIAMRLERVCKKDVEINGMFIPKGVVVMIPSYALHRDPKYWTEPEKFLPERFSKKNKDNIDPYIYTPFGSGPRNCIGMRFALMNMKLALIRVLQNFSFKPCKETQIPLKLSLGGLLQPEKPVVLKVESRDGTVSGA
Cytochrome P450 2C9 (Homo sapiens), sequence (P11712 whole entry, looked up): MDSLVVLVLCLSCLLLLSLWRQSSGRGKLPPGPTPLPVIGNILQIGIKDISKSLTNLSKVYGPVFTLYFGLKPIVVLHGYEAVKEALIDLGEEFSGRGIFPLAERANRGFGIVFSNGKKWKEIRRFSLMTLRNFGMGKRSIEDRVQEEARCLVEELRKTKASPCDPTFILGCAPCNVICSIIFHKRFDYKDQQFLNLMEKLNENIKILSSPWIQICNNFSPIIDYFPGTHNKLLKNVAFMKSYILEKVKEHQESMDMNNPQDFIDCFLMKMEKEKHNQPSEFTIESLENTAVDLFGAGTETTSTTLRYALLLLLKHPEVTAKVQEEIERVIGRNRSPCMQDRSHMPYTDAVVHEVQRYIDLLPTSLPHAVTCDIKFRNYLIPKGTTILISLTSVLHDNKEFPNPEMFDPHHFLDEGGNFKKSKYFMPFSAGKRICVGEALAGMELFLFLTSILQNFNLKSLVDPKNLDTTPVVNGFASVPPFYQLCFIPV
Cytochrome P450 1A2 (Homo sapiens), sequence (P05177 whole entry, looked up): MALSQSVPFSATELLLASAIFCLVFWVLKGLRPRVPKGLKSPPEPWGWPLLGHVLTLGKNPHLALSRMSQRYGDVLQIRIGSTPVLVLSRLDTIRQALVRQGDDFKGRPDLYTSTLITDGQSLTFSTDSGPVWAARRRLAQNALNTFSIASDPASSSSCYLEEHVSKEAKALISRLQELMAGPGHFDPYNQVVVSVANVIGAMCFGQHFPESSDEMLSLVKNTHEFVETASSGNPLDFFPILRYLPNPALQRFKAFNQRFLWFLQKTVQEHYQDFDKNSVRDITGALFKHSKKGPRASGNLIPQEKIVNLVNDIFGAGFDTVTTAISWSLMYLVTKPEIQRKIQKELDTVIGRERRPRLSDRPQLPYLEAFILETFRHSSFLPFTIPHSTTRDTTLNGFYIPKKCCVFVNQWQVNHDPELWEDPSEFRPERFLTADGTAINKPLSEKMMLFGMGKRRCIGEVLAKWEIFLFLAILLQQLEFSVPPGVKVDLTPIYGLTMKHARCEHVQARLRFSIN
Cytochrome P450 2C19 (Homo sapiens), sequence (P33261 whole entry, looked up): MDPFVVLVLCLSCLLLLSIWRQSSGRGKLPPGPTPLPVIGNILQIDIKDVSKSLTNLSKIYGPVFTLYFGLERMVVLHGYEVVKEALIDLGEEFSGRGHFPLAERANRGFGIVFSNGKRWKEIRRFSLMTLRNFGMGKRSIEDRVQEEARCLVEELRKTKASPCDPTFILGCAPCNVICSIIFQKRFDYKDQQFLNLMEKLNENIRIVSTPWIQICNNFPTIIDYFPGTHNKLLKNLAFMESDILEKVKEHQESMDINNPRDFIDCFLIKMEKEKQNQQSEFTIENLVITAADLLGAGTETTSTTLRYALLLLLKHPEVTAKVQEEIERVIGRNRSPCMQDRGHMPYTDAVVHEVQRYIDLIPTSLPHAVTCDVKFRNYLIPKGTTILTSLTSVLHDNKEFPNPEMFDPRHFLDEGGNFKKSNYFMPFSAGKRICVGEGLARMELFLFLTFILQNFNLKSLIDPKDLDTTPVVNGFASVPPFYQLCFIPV
Cytochrome P450 2D6 (Homo sapiens), sequence (P10635 whole entry, looked up): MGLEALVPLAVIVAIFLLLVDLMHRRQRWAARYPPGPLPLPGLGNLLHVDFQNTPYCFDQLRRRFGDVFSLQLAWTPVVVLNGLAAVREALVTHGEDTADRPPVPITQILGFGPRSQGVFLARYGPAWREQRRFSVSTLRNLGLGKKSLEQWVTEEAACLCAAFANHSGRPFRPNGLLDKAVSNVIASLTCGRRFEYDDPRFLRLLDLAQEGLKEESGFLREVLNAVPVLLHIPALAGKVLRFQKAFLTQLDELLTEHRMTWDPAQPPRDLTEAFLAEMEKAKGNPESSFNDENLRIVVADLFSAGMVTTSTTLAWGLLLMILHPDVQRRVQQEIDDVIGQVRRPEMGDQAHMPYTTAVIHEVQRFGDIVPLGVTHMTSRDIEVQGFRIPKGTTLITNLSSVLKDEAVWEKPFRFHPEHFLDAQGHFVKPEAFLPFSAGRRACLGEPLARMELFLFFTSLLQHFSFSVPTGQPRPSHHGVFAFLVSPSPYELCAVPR
Voltage-gated inwardly rectifying potassium channel KCNH2 (Homo sapiens), sequence (Q12809 whole entry, looked up): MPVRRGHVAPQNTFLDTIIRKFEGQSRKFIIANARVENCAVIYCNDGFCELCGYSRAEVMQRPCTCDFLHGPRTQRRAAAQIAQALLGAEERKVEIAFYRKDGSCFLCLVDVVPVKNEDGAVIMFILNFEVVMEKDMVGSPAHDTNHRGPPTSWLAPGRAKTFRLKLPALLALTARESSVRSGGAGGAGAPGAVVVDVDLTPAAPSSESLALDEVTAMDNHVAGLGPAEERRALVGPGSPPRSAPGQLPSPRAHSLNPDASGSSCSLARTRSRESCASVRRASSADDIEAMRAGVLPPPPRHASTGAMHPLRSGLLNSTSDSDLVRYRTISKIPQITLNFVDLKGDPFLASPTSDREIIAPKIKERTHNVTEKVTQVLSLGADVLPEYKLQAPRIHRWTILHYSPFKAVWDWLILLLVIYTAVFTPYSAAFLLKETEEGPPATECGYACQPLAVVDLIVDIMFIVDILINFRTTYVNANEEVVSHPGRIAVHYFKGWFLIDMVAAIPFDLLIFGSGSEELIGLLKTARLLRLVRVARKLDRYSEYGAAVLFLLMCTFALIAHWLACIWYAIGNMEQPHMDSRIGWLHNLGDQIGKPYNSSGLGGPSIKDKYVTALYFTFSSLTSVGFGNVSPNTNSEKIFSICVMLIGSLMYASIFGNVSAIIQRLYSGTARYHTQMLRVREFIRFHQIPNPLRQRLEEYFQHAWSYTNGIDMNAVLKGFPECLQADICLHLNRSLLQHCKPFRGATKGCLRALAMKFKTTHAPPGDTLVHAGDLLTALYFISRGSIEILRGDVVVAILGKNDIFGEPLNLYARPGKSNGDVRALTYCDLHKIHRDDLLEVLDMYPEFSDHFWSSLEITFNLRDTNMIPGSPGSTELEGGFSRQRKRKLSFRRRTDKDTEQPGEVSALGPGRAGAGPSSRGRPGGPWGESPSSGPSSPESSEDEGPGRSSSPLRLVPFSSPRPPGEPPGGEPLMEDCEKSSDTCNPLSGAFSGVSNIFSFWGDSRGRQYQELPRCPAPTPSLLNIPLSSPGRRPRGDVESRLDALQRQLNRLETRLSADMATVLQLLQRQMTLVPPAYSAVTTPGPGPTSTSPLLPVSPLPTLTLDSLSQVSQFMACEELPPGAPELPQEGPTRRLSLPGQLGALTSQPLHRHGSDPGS

With `CC1=C(O)C(=O)OC1C` (stereo unspecified), the Potency result in assay [1], in assay [2], in assay [3], in assay [4], in assay [5] and in assay [6] was “inactive” in each case.
In the case of `NS(=O)(=O)c1cc(-c2nn[nH]n2)c(NCc2cccs2)cc1Cl`, the Potency result in assay [1], in assay [2], in assay [4] and in assay [5] was “inactive” throughout. Further, in assay [3], the Potency is 24.5 µM (active).
In the case of `COc1ccc(Nc2ccc(OC)cc2)cc1`, the Potency in assay [1] was 36.2 µM (active); in assay [2], 2.29 µM (active); in assay [3], 16.2 µM (active); in assay [4] it was 18.2 µM (active); in assay [6], 18.2 µM (active). Also, the Potency result in assay [5] is “inactive”.
Regarding `Cc1ccc([N+](=O)[O-])c(N)c1`, the Potency result in assay [1], in assay [3], in assay [5] and in assay [6] was “inactive” each time. In addition, the results for the Potency in assay [2] and in assay [4] were 38.9 µM (active) and 24.6 µM (active), respectively.
For the compound `N#CSCC(=O)O`, the Potency result in assay [1], in assay [2], in assay [3], in assay [4] and in assay [5] was “inactive” in each case.
`CCOc1ccc(OCC)c(Cl)c1`: the Potency entry in assay [1], in assay [2], in assay [3], in assay [5] and in assay [6] was “inactive” throughout. Further, the Potency in assay [4] was 25.2 µM (active).
In the case of `Cc1ccc(C(C)C)cc1O`, the Potency result in assay [1] and in assay [5] was “inactive” throughout. For the same compound, the Potency was 1.78 µM (active) in assay [2], 15.9 µM (active) in assay [3] and 22.4 µM (active) in assay [4].
Consider `CC1=CC(=O)CC(C)(C)C1=O`, for which the Potency entry in assay [1], in assay [2], in assay [3], in assay [4], in assay [5] and in assay [6] was “inactive” in each case.
For the compound `O=[N+]([O-])c1nccn1CO[C@@H](CO)[C@H](O)CO`, the Potency in assay [1] is 38.9 µM (active). The Potency result in assay [3], in assay [4] and in assay [5] was “inactive” in each case.
Turning to `Cn1cnc2c(F)c(Nc3ccc(Br)cc3Cl)c(C(=O)NOCCO)cc21`, the Potency entry in assay [1] and in assay [5] was “inactive” in each case. In assay [2], the Potency was 8.71 µM (active).
In the case of `CCOC(=O)CS`, the Potency result in assay [1], in assay [5] and in assay [6] was “inactive” throughout. The Potency in assay [2] was 82 µM (active); in assay [4], 65.1 µM (active).
In the case of `Cc1ncc(CO)c(CN)c1O`, the Potency entry in assay [1], in assay [3] and in assay [4] was “inactive” in each case.
For `CCOC(=O)c1cc(=O)c2c(OCC(COc3cccc4oc(C(=O)OCC)cc(=O)c34)OC(=O)[C@@H](N)CCCCN)cccc2o1`, the Potency entry in assay [1], in assay [2] and in assay [5] was “inactive” each time.
Regarding `CCC(=O)Nc1ccc(O)cc1`, the Potency result in assay [1], in assay [3], in assay [4] and in assay [5] was “inactive” in each case.
For `CS(=O)(=O)c1ccc([C@@H](O)[C@@H](CF)NC(=O)C(Cl)Cl)cc1`, the Potency entry in assay [1], in assay [4], in assay [5] and in assay [6] was “inactive” in each case. In assay [2], the Potency is 21.9 µM (active).
Take `C=C(C)C(=O)OCCOP(=O)(O)O`: the Potency result in assay [1], in assay [3], in assay [4] and in assay [5] was “inactive” in each case.
`CCN(CC)CC1CCCCN1CC(=O)N1c2ccccc2C(=O)Nc2cccnc21` (stereo unspecified): the Potency result in assay [1], in assay [2] and in assay [4] was “inactive” in each case. Besides, the Potency in assay [6] was 6.92 µM (active).
With `CCCCNC(=S)NCCCC`, the Potency is 1.42 µM (active) in assay [1], 79.6 µM (active) in assay [2], 44.8 µM (active) in assay [4] and 31.7 µM (active) in assay [6]. Moreover, the Potency result in assay [5] is “inactive”.
Taken in the same sequence, the figures for `CC(=O)N(CC(O)CN(C(C)=O)c1c(I)c(C(=O)NCC(O)CO)c(I)c(C(=O)NCC(O)CO)c1I)c1c(I)c(C(=O)NCC(O)CO)c(I)c(C(=O)NCC(O)CO)c1I` (stereo unspecified) were “inactive”, “inactive”, “inactive”, “inactive” and “inactive”.
In the case of `O=C1Nc2ccc([N+](=O)[O-])cc2C1=O`, the Potency is 7.09 µM (active) in assay [1], 35.5 µM (active) in assay [3] and 22.4 µM (active) in assay [4]. Moreover, the Potency entry in assay [5] was “inactive”.
Turning to `COc1cc2c(cc1N)oc1ccccc12`, the Potency is 7.25 µM (active) in assay [1], 4.57 µM (active) in assay [2], 0.513 µM (active) in assay [4] and 7.25 µM (active) in assay [6]. The Potency result in assay [5] was “inactive”.
In the case of `COc1ccc(S(=O)(=O)Nc2nnc(CC(C)C)s2)cc1`, the Potency entry in assay [1], in assay [4], in assay [5] and in assay [6] was “inactive” in each case. Besides, the Potency in assay [3] was 9.77 µM (active).
With `CN(C)Cc1ccccc1`, in assay [1], the Potency was 18 µM (active). Further, the Potency entry in assay [2] and in assay [6] was “inactive” in each case.
For the compound `N#Cc1ccc(C(c2ccc(C#N)cc2)n2cncn2)cc1`, the Potency entry in assay [1] and in assay [5] was “inactive” in each case. The Potency in assay [2] was 13.3 µM (active).
In the case of `Nc1ccc2ccccc2c1S(=O)(=O)O`, the Potency in assay [1] was 32.4 µM (active); in assay [2], 40.7 µM (active); in assay [4], 3.24 µM (active); in assay [6], 57.5 µM (active). The Potency entry in assay [5] is “inactive”.
Regarding `OCc1ccccc1O`, the Potency result in assay [1], in assay [3], in assay [4], in assay [5] and in assay [6] was “inactive” in each case.
Regarding `Cc1c(N)cccc1N`, the Potency is 72.6 µM (active) in assay [1], 64.7 µM (active) in assay [3] and 23 µM (active) in assay [4].
For `Cc1cccc(C)c1NC(=O)CN1CCCCCC1`, in assay [1], the Potency is 12.3 µM (active). Also, the Potency result in assay [3], in assay [4], in assay [5] and in assay [6] was “inactive” in each case.
As for `CCCc1c2oc(C(=O)O)cc(=O)c2cc2c(=O)cc(C(=O)O)n(CC)c12`, the Potency entry in assay [1], in assay [2], in assay [4], in assay [5] and in assay [6] was “inactive” each time.
Take `CC(C)(CO)[C@@H](O)C(=O)NCCC(=O)O`: the Potency entry in assay [1], in assay [2] and in assay [6] was “inactive” throughout.
For `CCOC(=O)[C@H](CCc1ccccc1)N[C@@H](C)C(=O)N1Cc2cc(OC)c(OC)cc2C[C@H]1C(=O)O`, the Potency entry in assay [1] and in assay [4] was “inactive” throughout. The Potency in assay [3] is 15.5 µM (active).
Consider `CCNCCO`, for which the Potency entry in assay [1], in assay [2], in assay [4] and in assay [6] was “inactive” each time.
`COC(=O)N[C@H](C(=O)N[C@@H](Cc1ccccc1)[C@@H](O)CN(Cc1ccc(-c2ccccn2)cc1)NC(=O)[C@@H](NC(=O)OC)C(C)(C)C)C(C)(C)C`: the Potency result in assay [1], in assay [4] and in assay [5] was “inactive” throughout. Besides, the Potency in assay [3] was 15.5 µM (active).
On to `CCOc1ccccc1N`, for which the Potency in assay [1] is 3.53 µM (active); in assay [2], 22.3 µM (active); in assay [4], 19.9 µM (active); in assay [6] it was 15.8 µM (active).
